# aSyn UTR act – Activators via SNCA 5'UTR binding, MLPCN. 300,000 tested, 7.1% active. activity score, % (tested at 7.5 µM), hits read low. alpha-synuclein 5'UTR reporter, activators screen; in the data active = activity score below about -60%
# A number is an active result; 0 = inactive. These entries were drawn from the full list.
SMILES,aSyn UTR act
COc1ccc(/C(N)=N/OC(=O)c2ccc(C)c([N+](=O)[O-])c2)cc1OC,-126.0
O=Nc1ccc(O)c2ncccc12,-235.5
Cc1ccc(-c2csc3nc(-c4ccncc4)[nH]c(=O)c23)cc1,-86.1
COc1ccc(/C=C2\SC(=O)N(CCNC(=O)C3=COCCO3)C2=O)cc1,-129
O=C(NC(=S)NC1CCCCC1)c1ccccc1,-95
O=C(Nc1nc(-c2cc(F)ccc2F)cs1)C1=COCCO1,-62.6
CC(C)(C)C1CCC(OC(=O)c2cncc(Br)c2)CC1 (stereo not given),-123
CCCCCCN1C=CC(=C2C(=O)c3ccccc3C2=O)C=C1,0
CCCn1nnnc1SCC(=O)c1ccc2c(c1)OCCO2,-83
O=C(Nc1nc2ccc(F)cc2s1)c1ccccn1,0
CC(C)=CCc1c(O)cc2oc3c(CC=C(C)C)c(O)c(O)c(CC=C(C)C)c3c(=O)c2c1O,0
COCC(=O)N/N=C\c1ccccc1OC/C=C/c1ccccc1,-94.8
COc1nc(NCCO)nc(Nc2ccccc2F)n1,-97
Cc1cc(C(=O)CN2CCCCC2)c(C)n1-c1ccc(F)cc1,-128.9
CN(C)c1ccc(C2Nc3cccc4cccc(c34)N2)cc1,-94.1
COC(=O)c1ccc(C2OCC(C)(C)CO2)cc1,-135
COc1cccc(C2=NOC(C(=O)N3CCOCC3)C2)c1 (stereo not given),-101
CCN1C(=O)S/C(=C\c2ccc(N3CCOCC3)cc2C)C1=O,-147.7
N/C(=N\OC(=O)/C=C/c1ccccc1Cl)c1cccnc1,-248.2
CSc1nc(Cl)cc(Nc2ccc(O)cc2)n1,-79
Cc1ccc(NC(=O)Cc2ccc(F)cc2)cc1,-81
CCN(CC)c1ccc(NC(=O)c2cc(Cl)ccc2OC)cc1,-62.9
Nc1c2c(nc3sc4c(c13)CCCC4)CCCCCC2,-82
COc1cccc(/C=N/Nc2ncnc(Cl)c2N)c1O,0
CCCN1CCC(NC(=S)Nc2ccc([N+](=O)[O-])cc2)CC1,-80
SMILES,aSyn UTR act
Cc1ccnc(NC(=O)COc2ccc(Cl)cc2)n1,-83
N#C/C(C(=O)N1CCOCC1)=C1\Nc2ccccc2S1,-65
Cc1csc(SCC(=O)Nc2nc(-c3ccccc3)cs2)n1,-80
COc1ccc(NC(=O)c2cccc(OS(=O)(=O)N(C)C)c2)cc1,-115.6
CC1=CN2C(=N)/C(=C/c3ccco3)C(=O)N=C2S1,-219
Cc1cc(C(=O)N/N=C/c2ccccc2Br)no1,-68.4
O=C(Nc1ccc(NC(=O)c2cccs2)c(Cl)c1)c1cccs1,-118
[O-]/C(=C(\C(=S)Nc1ccccc1F)[n+]1ccccc1)c1ccc(-c2ccccc2)cc1,-71
COc1cccc(C(=O)NC(=O)Nc2cc(C)on2)c1,-94
C/C(=N\NC(=O)c1c([N+](=O)[O-])c(C)nn1C)c1ccc(NC(=O)C2CCCC2)cc1,0
COc1ccc(NC(=O)c2cccc3ccccc23)cc1,-95.6
Cc1ccc(S(=O)(=O)Nc2ccccc2-c2ccccc2)cc1,0
Cc1cccc(C(=O)N2CCCC(c3nc(-c4ccc(C)o4)no3)C2)c1 (stereo not given),-145.0
CCOc1ccc(-c2nnc(N(CC)C(=O)C3CCC3)s2)cc1,-102
O=C(CCN1C(=O)c2cccc3cccc(c23)C1=O)N1CCOCC1,-102
Cc1occc1C(=O)Nc1cc(C(C)(C)C)on1,-101
COc1ccc(C(=O)Nc2nnc(SCC(=O)Nc3ccc(NC(C)=O)cc3)s2)c(OC)c1,-63
O=C(Nc1sc(-c2ccccc2)cc1C(=O)O)c1ccccc1,-100
C/C(=N\NC(=O)c1cccc([N+](=O)[O-])c1)c1cccs1,-81
CC(=O)Nc1ccc(O)c(-c2nc3ccccc3s2)c1,-326
O=C(Nc1nc2ccc(F)cc2s1)c1cccs1,-223
COc1ccc(C2=NOC(COc3ccc4c(C)cc(=O)oc4c3)C2)c(OC)c1 (stereo not given),0
COCc1nnc(NC(=O)c2cccc(NC(=O)C(C)C)c2)s1,-73
O=C(Nc1ccc(Br)cc1)Nc1ccccc1Cl,-129
Cc1nc(-c2ccccc2)nc2[nH]ccc(=O)c12,-101
SMILES,aSyn UTR act
O=C(/C=C/c1ccc(O)c([N+](=O)[O-])c1)c1ccc2ccccc2c1,-124
O=C(NC(=S)NNC(=O)c1ccccc1O)c1ccco1,-99
NNC(=O)c1nn(-c2ccccc2)cc1O,0
O=C(/C=C/c1ccc2c(c1)OCCCO2)c1ccc2ccccc2c1O,-157.8
COc1cc(C(=O)N=c2sc3ccccc3n2C)cc(OC)c1OC,-103
O=C(/C=C/c1ccc2c(c1)OCO2)Nc1nncs1,-115.1
Cc1ccc(NCC(=O)Nc2ccc(Br)cc2)cc1C,-126
c1ccc(Sc2ccccc2CN2CCCC2)cc1,0
c1ccc2c3c([nH]c2c1)-c1[nH]ncc1CC3,-117
O=C(Nc1cccc(C(F)(F)F)c1)Nc1ccc(N2CCCC2)c(S(=O)(=O)Nc2ccccc2Cl)c1,0
COc1ccc(OCCCSc2ncccn2)cc1,-168
O=C1c2c(Br)c(Br)c(Br)c(Br)c2C(=O)N1c1ccccn1,-112
O=C1C(Cl)=C(N2CCOCC2)C(=O)N1CCc1ccccc1,-212
CSc1nc2ccc3nc(NC(=O)c4cccs4)sc3c2s1,-370
COc1ccc(Nc2cc(C)c3ccccc3n2)cc1,-101
NC(=O)c1c(NC(=O)c2ccccc2)sc2c1CCC2,-122
NC(=S)N/N=C/c1cccc(O)c1O,-94.0
O=c1c2ccccc2oc2nc(-c3ccco3)n(-c3ccccc3)c(=O)c12,-251.2
Cc1cc(C)c2nc(N(CCCN(C)C)C(=O)C3=COCCO3)sc2c1,-91
CCCn1nnc(NC(=O)c2cccc(Cl)c2)n1,-64.4
COc1ccc(/C=N/Nc2cc(C)nc3ccc(Br)cc23)cc1,0
CCOc1ccc(-c2cc(C(=O)N3CCN(C)CC3)c3ccccc3n2)cc1,-136
O=C(Nc1ccc(F)cc1)NC1CCCCC1,-111.2
Cc1ccnc(NC(=O)C2CCN(S(=O)(=O)c3ccc(Cl)c(C(F)(F)F)c3)CC2)c1,-63.4
CCOC(=O)c1ccc(-c2ccc(/C=N/NC(=O)Cc3nnc(N)s3)o2)cc1,-83
SMILES,aSyn UTR act
Cc1ccc(-c2nc3ccccc3c(=O)o2)cc1,-84.1
Cc1ccc(C)n1-c1cccc(NC(=O)c2ccccc2)c1,-72.7
O=C(NCCS(=O)(=O)NCCc1ccccc1)c1ccccc1,-62.1
COc1cccc(NC(=O)Nc2cc(C)on2)c1,-93
COc1ccc2oc(C(=O)NC(C)(C)C)c(C)c2c1,-138.3
Cc1cc(/C=C2\C(=O)NN(c3ccccc3)C2=O)c(C)n1-c1ccccc1O,-131.6
Cc1cccc(OCC(=O)O/N=C(\N)c2ccccn2)c1,-116
O=C(Nc1cccc(Br)c1)c1ccn[nH]1,-102.2
O=C(CNCc1ccc(Cl)cc1)Nc1ccc2c(c1)OCCO2,-98.9
CSc1cccc(NC(=O)COc2ccccc2C)c1,-85
COc1ccc(NC(=O)C(=O)NCC2CCCN2S(=O)(=O)c2ccc(C)cc2)cc1 (stereo not given),0
Cc1c(CC(=O)NC(C)C)c(=O)oc2cc3c(cc12)CCC(C)(C)O3,-78
Cc1ccc2nc(SCC(=O)c3ccc(O)cc3O)[nH]c2c1,-220.2
COc1ccc(/C=C2\CCn3c2nc2ccccc2c3=O)cc1OC,-256
O=C(CSc1nnc(-c2ccccc2)o1)N1CCCCC1,-74
CC(=O)Nc1cccc(NC(=O)COc2ccccc2C)c1,-77

# Screens from PubChem.
